Data published in the supplement of paper PMC3334620.
The full ranking holds about 33,000 sequences; the median of “E-score (-0.5 to 0.5)” is about -0.013, and the highest 2% start at about 0.3. Many of the other results were omitted from the sample, so the highest values are more common in it than they were.

Target: T1, Msn1 (UniProt P22148)
T1 sequence: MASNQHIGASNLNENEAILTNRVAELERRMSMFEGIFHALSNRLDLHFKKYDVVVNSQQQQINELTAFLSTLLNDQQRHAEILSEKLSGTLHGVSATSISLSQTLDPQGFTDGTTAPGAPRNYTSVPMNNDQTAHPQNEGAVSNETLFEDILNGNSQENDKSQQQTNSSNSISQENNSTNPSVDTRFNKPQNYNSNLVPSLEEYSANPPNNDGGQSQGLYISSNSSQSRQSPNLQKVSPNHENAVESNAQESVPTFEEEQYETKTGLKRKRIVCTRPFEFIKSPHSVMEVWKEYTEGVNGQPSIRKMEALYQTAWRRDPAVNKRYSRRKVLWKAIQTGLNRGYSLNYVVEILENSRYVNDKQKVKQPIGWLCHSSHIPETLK
Experiment: PBM E-score (8-mer binding enrichment) (E-score (-0.5 to 0.5)); higher = stronger / more preferred TF binding
Details: protein concentration: 200 nM; construct: GST-full length
Experimental: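 Universal 'all 10-mer' protein binding microarrays (Agilent AMADID 015681) probed with GST-tagged S. cerevisiae TFs (full-length or DBD) made by in vitro transcription/translation (PURExpress), about 100-200 nM. Bound TF was detected with fluorescent anti-GST. Each ungapped 8-mer (which stands for itself and its reverse complement) is scored by the PBM enrichment score (E-score), a modified Wilcoxon-Mann-Whitney statistic from -0.5 to +0.5, computed with the Universal PBM Analysis Suite. Scale: above 0.35 generally sequence-specific binding.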

Row | Sequence | PBM E-score
1 | ACCAGGAA | -0.0403
2 | AACCGACC | -0.0206
3 | AATGTCTG | 0.436
4 | ACGGTTCT | -0.0415
5 | GAAGTCCC | -0.0665
6 | AAATGTCT | 0.486
7 | AATAGGAT | 0.157
8 | CACACAAA | 0.115
9 | AAAACCAG | 0.152
10 | ATGACACA | 0.287
11 | ATAGACCA | -0.0849
12 | ACATGTAT | 0.312
13 | GAGAGACA | 0.246
14 | CTCTGTCA | -0.0435
15 | TAGGACAA | 0.491
16 | TAGGGGCA | -0.254
17 | GAGGGTAC | -0.202
18 | GGCGGACA | 0.273
19 | GACCATGC | 0.0413
20 | ATATGTGG | 0.0596
21 | AAGTCTTG | 0.0419
22 | GCTTATAA | -0.0204
23 | GCAAATGA | -0.0127
24 | GGACACGA | 0.396
25 | AGTGAGGA | -0.0425

Row | Sequence | PBM E-score
26 | TCGGGAAA | 0.176
27 | AAAGGACC | -0.105
28 | ATTAGTCA | 0.0896
29 | GAGTTCCC | 0.0462
30 | CGGGTTGA | -0.255
31 | ACGGACCT | 0.0608
32 | AGAGACAA | 0.375
33 | CCCCATAG | -0.15
34 | AGGTCCTC | -0.119
35 | ATATTCCA | 0.212
36 | AGTTCTCC | -0.205
37 | ATAGTCTA | -0.0808
38 | GAAGGGCC | -0.143
39 | TTACATAA | 0.0155
40 | CGAGCACG | -0.175
41 | ATGGACCC | -0.0808
42 | GACACATA | 0.361
43 | CTGTGAAA | 0.2
44 | CGCAGACA | 0.323
45 | GAGACAAC | 0.203
46 | CCAAAGTA | -0.0844
47 | CCGGTACG | -0.262
48 | AGACATAT | 0.47
49 | ACAAACGT | 0.244
50 | GCATATGC | -0.0698

Row | Sequence | PBM E-score
51 | ATCACGAC | 0.117
52 | GACCATTA | 0.0825
53 | AAGCTCCA | -0.219
54 | ATGACATA | 0.417
55 | TACAGCAA | 0.00838
56 | AGGGTAAC | -0.177
57 | GGGGGAAC | -0.456
58 | ATGTCCGA | 0.475
59 | ATGGACGA | 0.273
60 | ACATTTCC | 0.329
61 | CCGACATC | 0.0379
62 | ACTTTGTC | 0.41
63 | CGACAATA | 0.334
64 | TGAGGCCA | -0.117
65 | GGCTGGAC | -0.135
66 | ACATGTTA | 0.199
67 | AACCACGT | -0.0931
68 | ACGTGCCT | -0.148
69 | GATGGAGC | -0.185
70 | AACGTTAA | 0.137
71 | CACCCAAC | -0.201
72 | ACTATGAA | 0.112
73 | AACATAGC | 0.13
74 | AGCGTAGG | -0.267
75 | CCCTTCAA | -0.185

Row | Sequence | PBM E-score
76 | CGGTACAC | 0.123
77 | ACTCGAGT | 0.14
78 | ACATGTAG | 0.244
79 | CACAAAGC | 0.161
80 | AGGACAGG | 0.28
81 | GAGTAATC | -0.128
82 | AAGCCTCT | -0.17
83 | GCGCTATA | -0.036
84 | CGTAGCTA | -0.123
85 | AAGACAGG | 0.0873
86 | CGGACATA | 0.469
87 | GACAATCA | 0.217
88 | ACTGTCTA | 0.022
89 | AGCATGCG | -0.0235
90 | GATCTGTA | -0.0087
91 | TCACATAA | -0.0221
92 | CGTACAAA | 0.356
93 | GGGACGAA | 0.187
94 | CCATTTGA | -0.0557
95 | TAAAGTGA | 0.0769
96 | AAGTACAA | 0.306
97 | ATACAAAA | 0.2
98 | ACAAATGA | 0.317
99 | CCATATTC | -0.0353
100 | AGAACTGA | 0.0524

Row | Sequence | PBM E-score
101 | AAATGTAG | -0.0386
102 | CTCACCCA | -0.0776
103 | ACACGGAC | 0.32
104 | ACAGACAT | 0.399
105 | AAGTATGC | -0.0157
106 | ATGATCTG | 0.0873
107 | TACAAGGA | 0.197
108 | AACTTTGA | 0.12
109 | TACAAAGA | 0.208
110 | CCGTTGTC | 0.304
111 | TAGACAAA | 0.446
112 | GTGTCGTA | 0.228
113 | ACAAAAAG | 0.216
114 | GTCGGAGA | 0.0165
115 | CAGACATC | 0.246
116 | TGGGTCAA | -0.0713
117 | ATTTCCTG | 0.206
118 | GTGCTGAA | -0.191
119 | AACTTGGC | -0.0461
120 | ACGTCCCG | 0.0295
121 | CCGACAAC | 0.167
122 | ATGCGTGA | 0.167
123 | GACATTCA | 0.449
124 | GACAGGAC | 0.17
125 | GCCGACCA | 0.0498

Row | Sequence | PBM E-score
126 | AGAGTCCT | -0.0894
127 | AGCAGTTA | -0.0695
128 | TCGACAAA | 0.378
129 | TCATGACA | 0.388
130 | GGCTAAGA | 0.0666
131 | GGACATCC | 0.475
132 | AAATATAA | 0.272
133 | GTACGACA | 0.345
134 | GTCCGGGA | 0.336
135 | GAAGTCCA | 0.212
136 | AATTTTGT | 0.34
137 | ACAAACGG | 0.298
138 | ACAAATCC | 0.265
139 | GTCTGAAA | 0.241
140 | ATGTCACA | 0.363
141 | GCATTTCA | 0.0826
142 | GGCAAACC | -0.244
143 | AGACTTTA | 0.0848
144 | CCGACAAG | 0.13
145 | CCCAGACC | -0.348
146 | GACACACC | 0.235
147 | CGTACATA | 0.296
148 | ATAAAGCC | -0.151
149 | TCACGACA | 0.322
150 | ACAAATCT | 0.308

Row | Sequence | PBM E-score
151 | GGGGCTGA | -0.148
152 | TAGGACCA | 0.202
153 | CGTTGTCC | 0.413
154 | CCATTGTC | 0.311
155 | ATTCGGAG | 0.0972
156 | GACGGAAA | 0.106
157 | CTAGTAGC | -0.165
158 | AAATGTAT | 0.28
159 | ACTTCGCT | -0.0222
160 | ATGCTCCC | -0.341
161 | TATCGGGA | 0.178
162 | AAGGAGAT | -0.164
163 | CAATGTAG | -0.109
164 | AGACACAC | 0.133
165 | AAAGACCG | 0.0194
166 | ATTTTGTG | 0.144
167 | GGACACCC | -0.0113
168 | AAACATAC | -0.0227
169 | CCCTCTTC | -0.288
170 | AAGGGACA | 0.44
171 | AATAAAGT | 0.209
172 | AACTTGTG | 0.132
